This note sets out measurements from PubChem BioAssay.

Assay [1] in a line: binders of probe aFSTL3 on microarray, primary screen, stem cell growth factor project, biochemical, small-molecule microarray, fluorescence 635/667 (AID 1064).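 Further: measures binding of the biotinylated anti-FSTL3 antibody to printed compounds.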 To be noted: higher = more signal.
A short description of assay [2]: binders from COS7 lysate, DM2A8 probe, primary screen, torsin A project, cell lysate, small-molecule microarray, fluorescence 635/667 (AID 1065). To be noted: higher = more signal, COS7 lysate expressing mutant human TOR1A.
Assay [3] in a line: binders of probe aFGF2 on microarray, primary screen, stem cell growth factor project, biochemical, small-molecule microarray, fluorescence 635/667 (AID 1067).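 Further: measures binding of biotinylated aFGF2 protein to printed compounds on slides; z-score merges feature fluorescence and signal-to-noise across triplicate slides.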 To be noted: higher = more signal.
Assay [4] can be described thus: binders of probe aFGF10 on microarray, primary screen, stem cell growth factor project, biochemical, small-molecule microarray, fluorescence 635/667 (AID 1071).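 Further: score merges 667 nm spot intensity and signal to noise from triplicate slides.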 To be noted: higher = more signal.
Assay [5] concerns the target Neurogenic locus notch homolog protein 2 (Homo sapiens) (UniProt Q04721). Kind of assay: Notch2 binders on small-molecule microarrays, primary screen, biochemical, small-molecule microarray, 635 nm fluorescence, stem cell growth factors (AID 1073). The conditions noted are these: Notch2 binding, higher = more signal.
For assay [6], the target named is Pro-neuregulin-1, membrane-bound isoform (Homo sapiens) (UniProt Q02297). Kind of assay: NRG1 binders on small-molecule microarrays, primary screen, psychiatric disease protein project, biochemical, small-molecule microarray, fluorescence 635/667 (AID 1075).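 Further: score combines 667 nm spot fluorescence with signal to noise.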 The conditions noted are these: NRG1 binding, 635 nm fluorescence, higher = more signal.
Chain of Pro-neuregulin-1, membrane-bound isoform (Homo sapiens) (Q02297 whole entry, looked up, the tested form may be a part, canonical isoform): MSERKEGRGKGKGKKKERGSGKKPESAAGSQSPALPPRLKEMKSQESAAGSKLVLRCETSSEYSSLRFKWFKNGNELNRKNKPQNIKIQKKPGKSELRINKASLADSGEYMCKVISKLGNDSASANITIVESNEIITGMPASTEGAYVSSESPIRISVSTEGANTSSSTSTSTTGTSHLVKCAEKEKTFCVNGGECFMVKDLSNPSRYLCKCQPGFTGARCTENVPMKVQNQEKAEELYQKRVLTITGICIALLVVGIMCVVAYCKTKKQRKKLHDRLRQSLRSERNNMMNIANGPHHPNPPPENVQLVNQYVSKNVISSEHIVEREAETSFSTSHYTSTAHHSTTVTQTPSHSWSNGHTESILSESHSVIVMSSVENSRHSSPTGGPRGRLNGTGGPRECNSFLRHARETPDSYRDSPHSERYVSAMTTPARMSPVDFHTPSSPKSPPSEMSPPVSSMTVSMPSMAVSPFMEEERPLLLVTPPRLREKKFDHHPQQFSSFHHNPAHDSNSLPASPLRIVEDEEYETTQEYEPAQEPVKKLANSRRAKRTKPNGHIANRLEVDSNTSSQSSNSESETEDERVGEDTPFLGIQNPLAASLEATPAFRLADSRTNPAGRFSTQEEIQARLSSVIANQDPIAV
For assay [7], the system named is Neuregulin-1 EGF-like domain. Kind of assay: binders of neuregulin-1 EGF-like domain, primary screen, biochemical, small-molecule microarray, 635 nm fluorescence (AID 1081).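 Further: binding of the protein to compounds printed on small-molecule microarray slides.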 The conditions noted are these: small-molecule microarray binding, higher = more signal.
The nature of assay [8]: FRG1 promoter luciferase signal modulators, primary screen, FRG1 inhibition for FSHD, cell-based, C2C12 myotubes, firefly/Renilla luciferase, luminescence (AID 1084). To be noted: higher = more signal, called active from +8 up or from −8 down.
Assay [9] is described as follows: binders of probe aFST on microarray, primary screen, stem cell growth factor project, biochemical, small-molecule microarray, fluorescence 635/667 (AID 1086).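 Further: score merges 667 nm fluorescence with signal-to-noise of each printed compound spot.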 To be noted: higher = more signal.
Assay [10] can be described thus: binders of probe aHhip on microarray, primary screen, stem cell growth factor project, biochemical, small-molecule microarray, fluorescence 635/667 (AID 1087).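 Further: score merges spot fluorescence at 667nm with spot signal to noise ratio.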 The conditions noted are these: higher = more signal.

The source made the active and inactive calls.

Chain of Neurogenic locus notch homolog protein 2 (Homo sapiens) (Q04721 whole entry, looked up, canonical isoform): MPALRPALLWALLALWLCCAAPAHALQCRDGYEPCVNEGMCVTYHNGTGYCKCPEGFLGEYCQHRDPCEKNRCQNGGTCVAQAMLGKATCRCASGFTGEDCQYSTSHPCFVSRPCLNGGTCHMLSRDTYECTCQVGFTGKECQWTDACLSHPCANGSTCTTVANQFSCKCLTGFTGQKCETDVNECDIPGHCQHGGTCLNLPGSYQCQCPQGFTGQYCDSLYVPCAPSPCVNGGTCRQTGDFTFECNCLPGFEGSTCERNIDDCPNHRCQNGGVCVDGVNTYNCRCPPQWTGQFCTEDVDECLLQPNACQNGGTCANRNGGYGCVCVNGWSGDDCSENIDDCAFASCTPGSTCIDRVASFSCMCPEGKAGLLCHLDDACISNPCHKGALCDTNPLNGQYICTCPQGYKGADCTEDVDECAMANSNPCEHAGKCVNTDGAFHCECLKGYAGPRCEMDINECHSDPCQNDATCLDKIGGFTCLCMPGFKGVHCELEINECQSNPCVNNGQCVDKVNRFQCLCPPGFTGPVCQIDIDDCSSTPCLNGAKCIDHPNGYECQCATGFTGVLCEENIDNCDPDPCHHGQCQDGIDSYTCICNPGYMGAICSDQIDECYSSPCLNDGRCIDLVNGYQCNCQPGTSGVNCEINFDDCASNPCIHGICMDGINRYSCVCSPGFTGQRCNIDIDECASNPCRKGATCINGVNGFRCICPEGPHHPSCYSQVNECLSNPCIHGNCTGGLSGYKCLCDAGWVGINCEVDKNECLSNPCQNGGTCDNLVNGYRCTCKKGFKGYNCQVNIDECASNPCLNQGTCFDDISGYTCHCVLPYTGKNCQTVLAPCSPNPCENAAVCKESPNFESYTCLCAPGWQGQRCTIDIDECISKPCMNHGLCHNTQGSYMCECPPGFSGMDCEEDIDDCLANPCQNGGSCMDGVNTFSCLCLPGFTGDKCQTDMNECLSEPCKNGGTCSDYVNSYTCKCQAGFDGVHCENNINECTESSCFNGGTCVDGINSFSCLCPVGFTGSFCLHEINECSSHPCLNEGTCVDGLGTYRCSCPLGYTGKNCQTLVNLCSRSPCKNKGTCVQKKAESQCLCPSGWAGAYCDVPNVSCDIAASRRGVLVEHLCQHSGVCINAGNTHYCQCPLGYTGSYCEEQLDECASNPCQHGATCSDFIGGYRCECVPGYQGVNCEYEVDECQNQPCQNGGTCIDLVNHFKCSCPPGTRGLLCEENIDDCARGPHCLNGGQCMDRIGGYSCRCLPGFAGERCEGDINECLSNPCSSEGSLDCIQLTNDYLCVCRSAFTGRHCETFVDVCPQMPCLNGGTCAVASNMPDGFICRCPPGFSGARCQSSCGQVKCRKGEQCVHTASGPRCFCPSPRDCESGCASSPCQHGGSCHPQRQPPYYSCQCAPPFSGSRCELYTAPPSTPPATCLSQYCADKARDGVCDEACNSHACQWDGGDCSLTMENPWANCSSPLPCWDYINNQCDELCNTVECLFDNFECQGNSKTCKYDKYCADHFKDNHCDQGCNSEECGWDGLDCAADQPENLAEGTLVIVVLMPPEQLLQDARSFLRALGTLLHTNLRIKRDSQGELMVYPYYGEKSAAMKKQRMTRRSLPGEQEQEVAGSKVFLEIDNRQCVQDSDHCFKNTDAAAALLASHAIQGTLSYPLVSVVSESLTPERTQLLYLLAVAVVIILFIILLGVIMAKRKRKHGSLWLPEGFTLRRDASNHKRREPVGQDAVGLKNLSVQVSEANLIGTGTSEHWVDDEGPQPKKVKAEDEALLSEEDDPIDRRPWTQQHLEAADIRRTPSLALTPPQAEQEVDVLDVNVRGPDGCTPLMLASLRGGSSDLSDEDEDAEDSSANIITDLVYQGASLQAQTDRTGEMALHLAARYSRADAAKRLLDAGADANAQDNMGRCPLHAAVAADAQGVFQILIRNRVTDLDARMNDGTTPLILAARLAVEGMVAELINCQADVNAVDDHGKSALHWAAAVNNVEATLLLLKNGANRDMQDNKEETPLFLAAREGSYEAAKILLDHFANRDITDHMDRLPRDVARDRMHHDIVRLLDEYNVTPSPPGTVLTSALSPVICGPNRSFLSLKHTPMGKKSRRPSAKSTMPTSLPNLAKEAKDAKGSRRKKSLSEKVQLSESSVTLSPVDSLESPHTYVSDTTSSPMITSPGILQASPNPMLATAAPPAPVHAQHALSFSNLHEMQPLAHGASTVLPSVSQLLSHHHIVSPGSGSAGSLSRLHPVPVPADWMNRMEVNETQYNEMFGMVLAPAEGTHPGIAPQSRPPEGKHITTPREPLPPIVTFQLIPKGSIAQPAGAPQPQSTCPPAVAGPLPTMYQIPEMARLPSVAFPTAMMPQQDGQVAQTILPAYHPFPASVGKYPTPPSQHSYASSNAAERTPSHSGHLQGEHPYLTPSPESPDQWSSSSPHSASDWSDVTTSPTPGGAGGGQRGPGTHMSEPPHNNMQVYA

Consider `C=CCNC(=O)[C@H]1[C@@H]2C(=O)O[C@@H](c3ccccc3)[C@@H](c3ccccc3)N2[C@@H](c2ccc(OCCO)cc2)[C@]12C(=O)N(C(=O)OCCOC)c1ccc(C#Cc3ccc(OC)cc3)cc12`, for which the composite z-score in assay [1] was 0.0886; in assay [2], 0.91; in assay [3], -0.0252; in assay [4] it was 0.713; in assay [5] it was 0.897; in assay [6] it was 0.671. Also, the composite z-score was 1.12 in [7], 0.111 in assay [9] and -0.335 in [10]. The z-score in assay [8] is 0.0138 (inactive).

Take `COCCCNC(=O)[C@@H]1c2ccccc2C(=O)N(C2Cc3ccccc3C2)[C@H]1c1ccc(CO)cc1`: the composite z-score is -0.0989 in assay [1]; 0.703 in assay [2]; -0.151 in assay [3]; 0.0338 in [4]; -0.0746 in [5]; 0.209 in assay [6]. In addition, the results for the composite z-score in [7], in [9] and in assay [10] were 1.4, 0.506 and -0.137, respectively. For the same compound, the z-score in assay [8] was 0.0504 (inactive).

In the case of `CCCNC(=O)[C@@]1(Sc2ccc(C)cc2)CC(=O)N(C(C)C)[C@@H]1c1ccc(CO)cc1I`, the composite z-score in [1] was 1.2; in assay [2] it was 0.0023; in assay [3] it was -0.104; in assay [4] it was -0.77; in [5] it was -1.06; in [6], 1.98. For the same compound, the results for the composite z-score in assay [7], in [9] and in assay [10] were -0.0039, -0.433 and -0.0994, respectively. Moreover, in assay [8], the z-score is -0.733 (inactive).

Consider `O=C1[C@@H]2[C@@H](CC(COc3ccccc3)=C3[C@@H](CCc4ccccc4)OB(O)C[C@@H]32)C(=O)N1Cc1ccccc1`, for which the composite z-score was -0.559 in [1]; 0.242 in [2]; -0.0737 in assay [3]; 0.265 in assay [4]; 0.697 in assay [5]; 0.81 in assay [6]. Moreover, the composite z-score in [7] is -0.113; in assay [9], 0.531; in assay [10], -0.289. Also, the z-score in assay [8] was 0.0109 (inactive).

Turning to `Cc1ccccc1C(O)C1C=CC2C(=O)N(c3ccccc3)C(=O)C2N1Nc1ccc([N+](=O)[O-])cc1` (stereo not given), the composite z-score in assay [1] was -0.0848; in assay [2] it was 0.804; in assay [3], -0.0271; in assay [4], 0.681; in [5], 1.07; in [6], 1.87. Also, the results for the composite z-score in assay [7], in [9] and in assay [10] were 1.27, 0.886 and -0.189, respectively. In addition, the z-score in assay [8] is -1.24 (inactive).

Take `[N-]=[N+]=Nc1ccccc1[C@@H]1OC(c2ccc(OCCCO)cc2)=N[C@]1(Cc1ccccc1)C(=O)NCc1ccccc1`: the composite z-score in assay [1] was found to be 0.97; in assay [2], 1.72; in [3], 0.0653; in [4], 0.371; in [5], 1.59; in assay [6], 1.6. Also, the composite z-score in assay [7] stood at 1.2; in assay [9], 1.21; in assay [10], 0.0614. Moreover, in assay [8], the z-score is -1.2 (inactive).

On to `C=C(CCCC)C(=O)CC[C@@H](OC(=O)c1cccnc1)c1ccc(OCCO)cc1`, for which the composite z-score in assay [1] is -0.449; in assay [2] it was 0.887; in [3], -0.0894; in assay [4], 0.681; in [5], 0.214; in assay [6], 0.89. Also, the composite z-score is 1.19 in assay [7], 0.204 in assay [9] and -0.0645 in [10]. Besides, in [8], the z-score is 0.84 (inactive).

Regarding `C#C[C@@H](CC)O[Si](C#CCCCC#N)(C(C)C)C(C)C`, the composite z-score in assay [1] was 0.0465; in assay [2], 0.934; in assay [3], -0.0891; in [4] it was -0.146; in [5], -0.604; in [6], 0.873. Moreover, the composite z-score in assay [7] is 0.74; in assay [9], -0.241; in assay [10], -0.236. Also, in assay [8], the z-score is -0.0405 (inactive).

Turning to `Cc1ccc(S[C@]2(C(=O)NC(C)C)CC(=O)N(C(C)C)[C@@H]2c2ccc(CO)cc2I)cc1`, the composite z-score is -0.244 in assay [1]; -0.242 in assay [2]; -0.0272 in [3]; 0.145 in assay [4]; 0.0213 in assay [5]; 0.637 in assay [6]. Further, the composite z-score is 1.05 in [7], -0.198 in [9] and 0.0749 in assay [10]. Further, in [8], the z-score was -0.13 (inactive).

As for `CC1CC/C=C\[C@H]2OC34C=CCN(C(C)(C)C)C(=O)[C@H]3N(C(CO)C(C)C)C(=O)[C@@H]4C2C(=O)O1` (stereo not given in full), the composite z-score is -0.259 in [1]; 2.01 in [2]; -0.141 in assay [3]; 0.323 in assay [4]; -0.147 in [5]; 0.867 in [6]. For the same compound, the composite z-score is 1.5 in assay [7], -0.0219 in assay [9] and -0.318 in assay [10]. Also, the z-score in assay [8] is 1.44 (inactive).

With `Cc1ccc(C(C)CC(O)C2C=CC3C(=O)N(c4ccccc4)C(=O)C3N2Nc2ccc(C#N)cc2)o1` (stereo not given), the composite z-score in [1] is 0.0794; in assay [2], -0.28; in assay [3] it was 0.0489; in assay [4] it was 0.954; in [5] it was 1.7; in assay [6] it was 1.88. Also, the composite z-score in assay [7] is 1.08; in [9] it was 0.998; in assay [10], -0.283. The z-score in assay [8] was -0.629 (inactive).
